According to PubChem BioAssay (Tox21):
Inconclusive results are not listed. Activity calls are given as the source filed them. Calls follow the shape of the full dose curve.

These compounds were tested against Beta-2 adrenergic receptor (Homo sapiens) (UniProt P07550) (assay: Adrenergic beta2 receptor (ADRB2) small molecule antagonists, cell-based qHTS assay (AID 1963592; also: nearly all actives have a fitted effect of over 50% in size)). Conditions: CHO-ADRB2 cells, isoproterenol-stimulated cAMP HTRF ratio, 0.5 h; series mostly up to 92.4 µM; activity change, negative = inhibition: at the top concentration.
Sequence of Beta-2 adrenergic receptor (Homo sapiens) (P07550 whole entry, looked up): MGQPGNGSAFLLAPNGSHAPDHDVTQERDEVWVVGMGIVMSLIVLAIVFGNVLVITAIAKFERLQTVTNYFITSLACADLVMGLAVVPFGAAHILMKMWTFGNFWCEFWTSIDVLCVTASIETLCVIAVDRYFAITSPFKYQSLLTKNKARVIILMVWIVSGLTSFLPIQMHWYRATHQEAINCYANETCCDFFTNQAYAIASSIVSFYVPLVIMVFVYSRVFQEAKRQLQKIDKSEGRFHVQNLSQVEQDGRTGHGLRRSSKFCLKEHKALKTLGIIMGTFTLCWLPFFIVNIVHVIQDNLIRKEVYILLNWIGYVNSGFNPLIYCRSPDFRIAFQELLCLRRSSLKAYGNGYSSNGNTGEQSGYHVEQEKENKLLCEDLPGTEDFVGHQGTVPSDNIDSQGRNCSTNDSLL
Excerpt: U.S. Tox21 Program National Center for Advancing Translational Sciences [NCATS] Division of Preclinical Innovation [DPI] U.S. Environmental Protection Agency [EPA] National Institutes of Environmental Health Sciences [NIEHS] National Toxicology Program [NTP] U.S. Food and Drug Administration [FDA] Tox21 Assay Overview: Beta adrenergic receptors (Beta-ARs) belong to the G-protein coupled receptor (GPCR) superfamily, includes three subtypes - beta1, beta2, and beta3. Beta1-AR is the predominant receptor subtype expressed in the heart, and beta2-AR is expressed in the kidney, lung, blood vessel and in the heart, and beta3 is found in the adipocytes. Beta1 and 2 ARs couple to Gs protein and elevate cyclic adenosine mono phosphate (cAMP), which activates protein kinase A and leads to the downstream signaling responsible for the physiological actions. Beta-AR agonists or antagonists are the most prescribed therapeutic agents for heart failure and asthma, and these were one of the first target receptors for the rational drug design. Tox21 10K compound library was screened using the cAMP-Gs dynamic assay (Cisbio Bioassays, Shelton, CT) to identify agonists/antagonists of the Gs-coupled human adrenergic, beta2 receptor (ADRB2) in the CHO-ADRB2 cell line (Codex BioSolutions, Inc. Gaithersburg, MD), which stably over-expresses ADRB2. The principle of cAMP-Gs dynamic assay is based on HTRF technology, which facilitates the fluorescence resonance energy transfer (FRET) between donor Europium cryptate and acceptor d2-labeled cAMP. The cAMP generated within cells competes with the red acceptor, d2-labled cAMP, for binding to the monoclonal anti-cAMP-cryptate (Europium donor). An increase in intracellular cAMP leads to the disruption of FRET signal, and the signal is inversely proportional to the cAMP concentration. Propranolol HCl (Sigma-Aldrich, St. Louis, MO) was used as a positive control in the screening.
Tox21 Assay Protocol Summary: CHO-ADRB2 cells were dispensed at 1,000/well in 4uL assay medium into white/solid 1536-well plates (Greiner Bio-One North America Inc., Monroe, NC) using a Multidrop Combi dispenser (ThermoFisher Scientific, Waltham, MA). The assay plates were incubated at 37C and 5% CO2 for an overnight (18-20hr). Then positive control and test compounds dissolved in DMSO were transferred to the assay plates at 23nL using a Pintool station (Wako, San Diego, CA). Following the compound and positive control transfer, 1uL agonist-stimulation mix containing 1nM Isoproterenol HCl, 100uM IBMX and 25uM Ro-20-1724 was added to each well of the assay plates using BioRAPTR Flying Reagent Dispenser (FRD, Beckman Coulter, Brea, CA). The assay plates were incubated at room temperature for 0.5hr. Then 2.5ul each d2-labled cAMP and anti-cAMP-cryptate solutions were added separately to each well of the assay plates using an FRD and the assay plates were incubated at room temperature for 1hr. The fluorescence signal was measured at two different wavelengths (665nm and 615nm) using an Envision plate reader (Perkin Elmer, Shelton, CT). Data were expressed as the ratio of 665 nm/615 nm.
% is scaled to controls: 0 for no effect and ±100 for the full control effect; potency is read from the fitted curve at half-maximal effect.

Compound	activity change, negative = inhibition	Potency
[O-][N+](=Nc1ccccc1)c1ccccc1	-17.9% (inactive)	
C/C(C=O)=C\c1ccccc1	-11.6% (inactive)	
C=CC(=O)OCCCCCCOC(=O)C=C		inactive
CC(C)COC(=O)c1ccc(O)cc1	-6.01% (inactive)	
C[C@@H]1C[C@H]2O[C@@]3(O[C@@H]2C(C)(C)O)[C@H](O)[C@@]2(C)[C@@H]4CC[C@H]5C(C)(C)[C@@H](O[C@@H]6OC[C@@H](O)[C@H](O)[C@H]6O)CC[C@@]56C[C@@]46CC[C@]2(C)[C@@H]13	-12.2% [at 42.5 µM] (inactive)	
CCCC(=O)OCCc1ccccc1	0.992% (inactive)	
COC(=O)Nc1nc2ccc(C(=O)C3CC3)cc2[nH]1	1.28% [at 42.5 µM] (inactive)	
Cc1cccc(Nc2ccccc2)c1	-7.32% (inactive)	
CCCCNC(=S)NCCCC	5.13% (inactive)	
Cc1coc2ccccc2c1=O	4.33% [at 42.5 µM] (inactive)	
CCCCOC(=O)c1ccccc1	3.29% (inactive)	
CCc1oc2ccccc2c1C(=O)c1cc(I)c(O)c(I)c1	0.814% [at 42.5 µM] (inactive)	
CC(=O)OC(C)C[N+](C)(C)C (stereo not given)	-15.6% [at 42.5 µM] (inactive)	
CS(=O)(=O)Nc1ccc([N+](=O)[O-])cc1Oc1ccccc1		inactive
CC(N)=O	-2.52% [at 240 µM] (inactive)	
CCCCCCCCCCCCN1CCCC1=O	-3.49% (inactive)	
CCOC(=O)CC(C)C	22.6% (inactive)	
O=c1[nH][nH]c2ccccc12	0.449% (inactive)	
O=C(Nc1ccc(Oc2ccc(Cl)cc2)c(Cl)c1)c1cc(I)cc(I)c1O	0.462% [at 42.5 µM] (inactive)	
C/C=C1\C(=O)C[C@H]2[C@@H]3CCC4=CC(=O)CC[C@]4(C)[C@H]3CC[C@]12C	9.11% [at 42.5 µM] (inactive)	

Compound	activity change, negative = inhibition	Potency
COc1ccc(C2CNC(=O)C2)cc1OC1CCCC1 (stereo not given)	5.06% [at 42.5 µM] (inactive)	
CCN(CC)CCOC(=O)C1(C2CCCCC2)CCCCC1	-6.96% [at 42.5 µM] (inactive)	
CC(O)CC(C)O (stereo not given)	1.62% (inactive)	
Cc1nc([N+](=O)[O-])cn1-c1ccc([N+](=O)[O-])cc1	1.63% [at 42.5 µM] (inactive)	
Cc1cc2c(cc1C(F)(F)F)N(C(=O)Nc1ccc(Oc3cccnc3C)nc1)CC2		27.7 µM (active)
COc1ccc(C(=O)/C(Br)=C\C(=O)O)cc1	5.71% (inactive)	
CCN[C@H]1C[C@H](C)S(=O)(=O)c2sc(S(N)(=O)=O)cc21	-9.93% [at 42.5 µM] (inactive)	
OCCN1CCN(CCCN2c3ccccc3Sc3ccc(C(F)(F)F)cc32)CC1		10.6 µM (active)
CCCCCCC(=O)c1ccccc1	-0.29% (inactive)	
C=C(C)C(=O)OCCOCCOC(=O)C(=C)C	-4.08% (inactive)	
CC(C)(C)C(O)/C=C/c1ccc2c(c1)OCO2 (stereo not given)	-22.7% [at 42.5 µM] (inactive)	
CS(=O)(=O)c1ccc([C@@H](CC2CCCC2)C(=O)Nc2cnccn2)cc1Cl	-0.415% (inactive)	
N#CCCN(CCO)CCO	-0.332% (inactive)	
C=C[Si](OCC)(OCC)OCC	0.118% (inactive)	
COc1cccc(N)c1	-18.9% (inactive)	
Cc1ccc(-c2cc(C(F)(F)F)nn2-c2ccc(S(N)(=O)=O)cc2)cc1		60.9 µM (active)
O=C(O)O	-4.62% [at 8.39 µM] (inactive)	
CC/C=C\C/C=C\C/C=C\CCCCCCCC(=O)OC	16.2% (inactive)	
C/C(=C\c1ccc(C(=O)O)cc1)c1ccc2c(c1)C(C)(C)CCC2(C)C	0.0114% [at 42.5 µM] (inactive)	
CCCCNC(=O)NCCCC	5.25% (inactive)	
